The results in this text go back to PubChem BioAssay AID1478 (National Center for Advancing Translational Sciences (NCATS), 2009).

The structures appear in SMILES notation. In all, about 200,000 compounds went through this assay and about 860 (0.43%) were called active. Calls follow the shape of the dose curve; as a rule, active = well fitted inhibition curve with a large enough effect; inconclusive = small, poorly fitted or top-dose-only effect; inactive = flat fitted curve, though single readings scatter. Shown is part of a subset that was picked to be rich in actives. More than one record can exist for a structure, and the calls need not agree.
Potency is read from the fitted curve at half-maximal effect.

Chain of Cruzipain (Trypanosoma cruzi) (P25779 123-467 limits assumed): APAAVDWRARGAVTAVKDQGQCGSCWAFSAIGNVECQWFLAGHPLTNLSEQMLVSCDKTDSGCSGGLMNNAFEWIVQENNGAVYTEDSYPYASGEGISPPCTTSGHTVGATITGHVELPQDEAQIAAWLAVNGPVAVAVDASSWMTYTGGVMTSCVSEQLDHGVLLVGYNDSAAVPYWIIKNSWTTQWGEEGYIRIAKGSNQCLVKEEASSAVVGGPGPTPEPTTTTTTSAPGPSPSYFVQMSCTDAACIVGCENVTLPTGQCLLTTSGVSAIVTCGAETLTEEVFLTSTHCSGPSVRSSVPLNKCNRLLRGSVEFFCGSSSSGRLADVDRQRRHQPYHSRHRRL

The experiment deals with Cruzipain (Trypanosoma cruzi) (UniProt P25779). In words: qHTS Assay for Promiscuous and Specific Inhibitors of Cruzain (with detergent). Also: nearly all actives have a fitted effect of over 40% in size. To be noted: purified cruzain, Z-FR-AMC fluorescence, 0.01% Triton. The protocol:
Cruzain (3.4.22.51) is a cysteine protease from the tropical parasite Trypanosoma cruzi. Dual qHTS experiment was performed against the NCGC compound collection in order to 1) identify novel inhibitors of the enzyme and 2) profile the compound collection for promiscuous inhibitors operating via colloidal aggregation (by performing detergent-free and detergent-containing comparison screens). Cruzain was assayed by the use of fluorogenic coumarin-based substrate Z-FR-AMC: proteolytic cleavage releases AMC, whose fluorescence is measured at 360 nm excitation and 450 nm emission. Purified cruzain was supplied by the labs of Prof. James McKerrow and Brian Shoichet, UC San Francisco.
This assay had 0.01% Triton X-100 concentration. See also releated assay "qHTS Assay for Promiscuous and Specific Inhibitors of Cruzain (without detergent)" with 0.00005% Triton X-100.
See following references for additional details:
Assay Provider: Shoichet, Brian; University of California, San Fancisco
Screening Center PI: Austin, C.P.
Screening Center: NIH Chemical Genomics Center [NCGC]
Buffer: 100 mM Sodium Acetate, pH 5.5, 5 mM DTT, Triton X-100 concentration: 0.01%.
Buffer in columns 3 and 4 as negative control (no enzyme).
Substrate solution: 2 uM final concentration of Z-FR-AMC (catalog number I-1160, Bachem) dispensed throughout the plate.
Enzyme: 1.5 nM Cruzain final concentration in columns 1, 2, 5-48. Column 1 is neutral (100% activity). Column 2 contained titration of covalent inhibitor K11777, starting concentration 1 mM, then 1:2 dilution in duplicate).
Three uL of enzyme or buffer were dispensed to 1536-well Greiner black solid bottom plates. Compounds and controls (23 nL) were transferred via Kalypsys PinTool. The plates were incubated for 15 min at room temperature, and then 1 uL of substrate solution was added to start the reaction. The plates were immediately transferred to and read 4 times every 30 seconds for 2 min on ViewLux High-throughput CCD imager (Perkin-Elmer) using 360 nm excitation and 450 nm emission fluorescence protocol. The fluorescence intensity difference between the third and the first time points (time lapse of 60 seconds) was used to compute reaction progress.
With `O=C(CS(=O)(=O)c1cccc2nsnc12)N1CCN(c2cccc(Cl)c2)CC1`, the max response, negative = inhibition is -2.29% (inactive).

As for `O=C1CCCN1CCCNc1ncnc2c1[nH]c1ccccc12`, the Potency was 15.8 µM (active).

For the compound `CSc1nn(Cc2cccc(C)c2)c(N)c1S(=O)(=O)c1ccccc1`, the max response, negative = inhibition is -5.62% (inactive).

Turning to `CC(=O)c1ccc(S(=O)(=O)N2CCC(Oc3ccc(-n4cnnn4)cc3)CC2)cc1`, the max response, negative = inhibition was 0.367% (inactive).

Regarding `COc1ccc(-n2c(=O)c3c(c4cc(OC)ccc4n3C)n(Cc3cccc(C)c3)c2=O)cc1`, the max response, negative = inhibition was -1.25% (inactive).

Consider `COc1ccc(Cn2c(=O)c3oc4ccccc4c3n(CC(=O)Nc3ccc(F)cc3F)c2=O)cc1`, for which the max response, negative = inhibition was -0.479% (inactive).

For `CCOC(=O)N1CCN(C(=O)c2cc3c(ccc4ccccc43)oc2=O)CC1`, the max response, negative = inhibition was -4.28% (inactive).

As to `O=C(CC(c1cccs1)N1Cc2ccccc2C1=O)Nc1ccc(F)cc1F` (configuration not stated), the max response, negative = inhibition was -5.84% (inactive).

Turning to `Fc1ccc2[nH]c3c(N4CCSCC4)ncnc3c2c1`, the max response, negative = inhibition is -6.83% (inactive).

With `COC(=O)c1ccccc1NC(=O)c1cc(-c2ccccc2O)no1`, the max response, negative = inhibition was -8.5% (inactive).

Turning to `CCN(CC)S(=O)(=O)c1nnc(NC(=O)COc2ccccc2Cl)s1`, the max response, negative = inhibition was -2.1% (inactive).

On to `Cc1ccc(-c2cn3c(n2)sc2cc(C(=O)NCc4cccs4)ccc23)c(C)c1`, for which the max response, negative = inhibition is -2.89% (inactive).

On to `CC(=O)NC1=NN(C(C)=O)C(C)(CCS(=O)(=O)c2ccc(Cl)c(Cl)c2)S1` (configuration not stated), for which the max response, negative = inhibition was -3.08% (inactive).

In the case of `Oc1c(Cl)cc(Cl)c(Cl)c1Cc1c(O)c(Cl)cc(Cl)c1Cl`, the Potency was 25.1 µM (active) and the max response, negative = inhibition was -22.8% (inactive).

For `CC(=O)N1CCCc2cc(S(=O)(=O)N3CCC(C(=O)NC4CCCCC4)CC3)ccc21`, the max response, negative = inhibition was -0.0735% (inactive).

For the compound `CC(=O)c1nn(-c2ccc(OC(F)(F)F)cc2)nc1Nc1ccccc1`, the max response, negative = inhibition was 1.04% (inactive).

Take `O=C(/C=C/c1ccccc1)c1ccoc1`: the max response, negative = inhibition was -1.4% (inactive).

Turning to `CC(=O)c1c(O)c(C)c(O)c(Cc2c(O)c3c(c(C(=O)/C=C/c4ccccc4)c2O)OC(C)(C)C=C3)c1O`, the max response, negative = inhibition is -22.4% (inactive).

Turning to `CCc1ccc(-c2cc(C(=O)NCc3ccco3)c3ccccc3n2)s1`, the Potency is 22.4 µM (active).

With `Cn1c(C(=O)NCCCN2CCN(c3cccc(Cl)c3)CC2)cc2c(=O)n(C)c3ccccc3c21`, the max response, negative = inhibition is -27.7% (inactive).

As for `Cc1oc2ccc(O)c(CN3CCCCC3)c2c1C(=O)Nc1cccc(C(F)(F)F)c1`, the max response, negative = inhibition is -4.76% (inactive).

As for `CCOc1ccc(CNC(=O)c2cc(=O)[nH]c3ccc(S(=O)(=O)N4CCCCC4)cc23)cc1`, the max response, negative = inhibition is 0.425% (inactive).

For the compound `COc1cc(Cl)c(NC(=O)C(NS(=O)(=O)c2cccs2)C(C)C)c(OC)c1` (configuration not stated), the max response, negative = inhibition is -0.797% (inactive).

With `CCOc1ccc(N(C)S(=O)(=O)c2cc(-c3cnc(C)o3)ccc2OC)cc1`, the max response, negative = inhibition is -8.69% (inactive).

On to `CN(c1ccc(C(=O)NCc2ccccn2)cc1)S(C)(=O)=O`, for which the max response, negative = inhibition is 1.59% (inactive).

For `CC(C)C[C@H](NC(=O)[C@@H]1O[C@H]1C(=O)O)C(=O)NCCCCN=C(N)N`, the Potency is 0.0562 µM (active).

For the compound `CCc1ccccc1NC(=O)c1cnn(-c2ccc(F)cc2)c1C1CCNCC1`, the max response, negative = inhibition is -1.82% (inactive).

In the case of `Cc1ccccc1-c1nc(SCC(=O)N(C)c2ccccc2)c2c(=O)n(C)c(=O)n(C)c2n1`, the max response, negative = inhibition is 0.835% (inactive).

On to `CCOC(=O)c1cc2c(=O)n3ccccc3nc2n(Cc2ccco2)c1=NC(=O)c1ccc(F)cc1`, for which the max response, negative = inhibition was -23.1% (inactive).

For the compound `CC(=O)Nc1cc(C(=O)NCc2ccc(F)cc2Cl)ccc1Sc1ccc(Cl)cc1`, the max response, negative = inhibition is 1.77% (inactive).

`COc1cc(NC(=O)CSc2nc3nc(C)c(Cc4ccc(C)cc4)c(C)n3n2)cc(OC)c1OC`: the max response, negative = inhibition is -4.19% (inactive).

On to `COc1ccc(OC)c(-n2nnc(-c3nc(-c4cc(OC)c(OC)c(OC)c4)no3)c2C)c1`, for which the max response, negative = inhibition was 2.73% (inactive).

Turning to `Cn1c(C(=O)NCCN2CCc3ccccc3C2)cc2c(=O)[nH]c3ccccc3c21`, the Potency is 15.8 µM (active).

For the compound `Cc1ccccc1CN1CCC(CNC(=O)c2c(C)oc3ncnc(N4CCCCC4)c23)CC1`, the max response, negative = inhibition was 1.4% (inactive).

On to `O=C(CCn1c(=S)[nH]c2ccccc2c1=O)NCCCN1CCCC1=O`, for which the max response, negative = inhibition is 0.249% (inactive).

Take `CCOC(=O)c1cccc(NC(=O)c2cc(CN3CCCC3)on2)c1`: the max response, negative = inhibition is -1.68% (inactive).

As to `CCc1ccc(N(CC)C(=O)CCn2cnc3onc(-c4ccc(F)cc4)c3c2=O)cc1`, the max response, negative = inhibition was -2.73% (inactive).

For the compound `CC(NC(=O)CCc1cn(Cc2ccccc2Cl)c2ccccc12)c1ccccc1` (configuration not stated), the max response, negative = inhibition is -2.02% (inactive).

For the compound `Nc1cc(=O)nc(SCc2ccccc2)n1Cc1ccco1`, the max response, negative = inhibition is -10.9% (inactive).

Take `O=C(CSc1n[nH]c(-c2ccccc2)n1)N1CCCCC1`: the max response, negative = inhibition was 2.8% (inactive).

With `CCOc1ccc(C(NC(=O)c2cc(OC)c(OC)c(OC)c2)c2cc(Cl)c3cccnc3c2O)cc1` (configuration not stated), the max response, negative = inhibition was 1.88% (inactive).

On to `CCOc1ccc(CNC(=O)C2CCCN(S(=O)(=O)N(CC)c3ccc(OCC)cc3)C2)cc1` (configuration not stated), for which the max response, negative = inhibition is 3.48% (inactive).

In the case of `COc1cccc(-c2cc(C(=O)Nc3ccc(C)cc3)[nH]n2)c1`, the max response, negative = inhibition is -0.83% (inactive).

With `CNc1ccc(-c2nc(-c3ccco3)no2)cc1[N+](=O)[O-]`, the max response, negative = inhibition is -3.84% (inactive).

Consider `CNC(=O)c1cc2c(ccc3ccccc32)oc1=N`, for which the Potency is 28.2 µM (active).

`COc1ccc(Cl)cc1NC(=O)COC(=O)C(CC(C)C)N1C(=O)C2CC=CCC2C1=O` (configuration not stated): the Potency is 12.6 µM (active).

For `COc1ccccc1CNC(=O)c1ccc(CS(=O)c2ccccc2Cl)o1` (configuration not stated), the max response, negative = inhibition is -8.94% (inactive).

Turning to `CCN(CC)CCNc1ncnc2c1cnn2-c1cc(Cl)ccc1C`, the max response, negative = inhibition is 0.243% (inactive).

Consider `Clc1ccc(-c2nnc(SCc3nc4ccccc4s3)o2)cc1`, for which the max response, negative = inhibition is -2.22% (inactive).

For `CC(C)Nc1nc(N(c2ccccc2)c2ccccc2)nc(-n2ccnc2)n1`, the max response, negative = inhibition was 1.14% (inactive).

For the compound `Cc1c(C(=O)N(C)C)sc2c1c(=O)n(-c1ccc(F)cc1)c(=O)n2CC(=O)N(C)c1ccccc1`, the max response, negative = inhibition is 1.44% (inactive).

`Cc1cc(C(=O)COC(=O)CNC(=O)c2ccc(F)cc2)c(C)n1Cc1ccco1`: the Potency is 14.1 µM (active).

Consider `Cc1cccc(N2CCN(C(=O)CCn3c(=O)c4cccn4c4cccnc43)CC2C)c1` (configuration not stated), for which the max response, negative = inhibition was -4.9% (inactive).

For `CCOC(=O)c1c(S(=O)(=O)NCC(=O)Nc2ccc(Cl)c(C(F)(F)F)c2)c(C)n(C)c1C`, the max response, negative = inhibition is -11.4% (inactive).

On to `Cc1ccccc1CNC(=O)c1cccc(NC(=O)c2nsc3ccccc23)c1`, for which the max response, negative = inhibition is -4.52% (inactive).

As for `COC(=O)c1scc(-c2ccc(C)cc2)c1S(=O)(=O)Nc1cc(Cl)c(OC)cc1OC`, the max response, negative = inhibition was -7.07% (inactive).
